Screening data from PubChem BioAssay.
This is a sample that favours compounds with a hit; in the whole collection about 2.1% have one here.
GalR3 antagonist: blocks the human galanin receptor 3 | inhibition, % at 3 µM | O60755 | HEK293 GalR3-CNG cAMP membrane potential fluorescence; galR3 body fused to GalR1 C-terminus | 360,000 compounds, 0.44% hits;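 active means inhibition above the screen-wide average plus 3 SD, cut at about 13% in these data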;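 further: forskolin and galanin both at EC90 stimulate the cells; cAMP rise reported by CNG channel membrane potential dye signal; 0% = forskolin plus galanin with DMSO and 100% = forskolin alone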
Target sequence (O60755 1-299 limits assumed): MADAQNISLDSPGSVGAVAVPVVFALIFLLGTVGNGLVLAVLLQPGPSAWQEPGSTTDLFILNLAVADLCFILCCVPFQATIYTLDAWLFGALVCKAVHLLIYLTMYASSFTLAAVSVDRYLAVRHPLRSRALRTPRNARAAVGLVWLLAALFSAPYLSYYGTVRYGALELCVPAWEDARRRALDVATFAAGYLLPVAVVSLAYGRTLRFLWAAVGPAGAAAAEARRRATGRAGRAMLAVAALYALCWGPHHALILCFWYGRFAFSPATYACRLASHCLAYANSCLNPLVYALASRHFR
COUP-TFII inh: blocks human COUP-TFII nuclear receptor | HEK293T NGFI-A luciferase reporter, luminescence | P24468 | inhibition, % at 8.6 µM | AID 686940 | 370,000 compounds, 0.7% hits;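 active means inhibition above a per-plate cutoff, mean inhibition of test wells between control levels plus 3 SD, cut at about 38% in these data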;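 further: cells cotransfected with COUP-TFII expression vector driving the NGFI-A reporter; 0% = median of COUP-TF2 test wells and 100% = reporter-only cells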
Target sequence (P24468 whole entry, looked up): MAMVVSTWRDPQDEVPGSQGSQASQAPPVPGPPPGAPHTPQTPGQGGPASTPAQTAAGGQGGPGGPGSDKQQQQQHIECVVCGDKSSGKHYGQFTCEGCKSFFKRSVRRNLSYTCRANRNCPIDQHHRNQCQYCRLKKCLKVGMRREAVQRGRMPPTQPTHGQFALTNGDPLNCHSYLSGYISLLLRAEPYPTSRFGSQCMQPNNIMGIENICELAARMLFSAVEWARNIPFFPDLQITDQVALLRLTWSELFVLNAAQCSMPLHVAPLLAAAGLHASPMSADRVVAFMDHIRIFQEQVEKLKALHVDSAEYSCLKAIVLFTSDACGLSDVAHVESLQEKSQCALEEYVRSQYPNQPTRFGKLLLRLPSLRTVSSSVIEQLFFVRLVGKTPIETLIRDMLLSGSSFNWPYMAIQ
Gli-Sufu block: blocks Gli-Sufu signaling in a luciferase reporter | Sufu-KO-LIGHT fibroblasts, Gli luciferase reporter luminescence | inhibition, % at 5 µM | 340,000 compounds, 0.74% hits;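 active means inhibition above about 55%, limit read from the data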;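 further: 0% = DMSO-treated cells and 100% = wells with medium but no cells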
Env fusion inh: inhibitors of HIV Env-mediated cell fusion; HeLa-JRFL Env/CEM21 cell fusion, luciferase; 360,000 compounds, 1.1% hits; AID 651610; inhibition, % at 12.3 µM;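 active means mean replicate inhibition score of at least 50 and every replicate individually at or above 50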;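 further: 0% = plate neutral controls and 100% = maraviroc near 300 nM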
aDG glyco act: increases alpha dystroglycan glycosylation | AID 624168 | Pro5-aDG cells, alpha-DG glycosylation AlphaScreen (IIH6); 0% Pro5, 100% B10-LARGE cell signal | activation, % at 10 µM | 360,000 compounds, 0.22% hits;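 active means activation of at least 8% versus controls, or a plate z-score of at least 8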;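 further: Pro5 are CHO cells carrying HIG-tagged alpha-DG that lacks glycosylation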
aDG glyco conf: alpha-DG glycosylation activation, confirmation; shares compounds with aDG glyco act; Pro5-aDG cells, IIH6 AlphaLISA; scaled to LARGE-overexpressing B10 cells as 100%; activation, % at 10 µM (by protocol); 600 compounds, 17% hits; AID 651671;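 active means activation of at least 7% in one or more replicates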;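 further: cells exposed to compound for two days before detection; 0% = DMSO-treated Pro5 cells and 100% = DMSO-treated B10-LARGE cells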
GalR3 conf: confirmation of human galanin receptor 3 antagonists. shares compounds with GalR3 antagonist. HEK293 GalR3 CNG cAMP biosensor, membrane potential fluorescence; galR3 fused to GalR1 carboxy tail; challenged with forskolin and galanin at EC90. inhibition, % at 3 µM. 1,600 compounds, 59% hits;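 active means inhibition above the primary screen's cutoff, the mean inhibition of all screened compounds plus 3 SD, cut at about 13% in these data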;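 further: 0% = forskolin plus galanin and 100% = forskolin alone with DMSO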
CNG parental: parental cell agonism counter-screen for GalR3 antagonists. shares compounds with GalR3 antagonist. HEK293-CNG parental cells, cAMP membrane potential fluorescence; normalised: DMSO wells 0%, forskolin wells 100%. activation, % at 3 µM. 1,600 compounds, 10% hits; in the data active means activation above about 1.3%
Gal4-VP16 ctr: VP16 inhibition counter-screen for COUP-TFII; shares compounds with COUP-TFII inh; HEK293 Gal4-VP16 luciferase reporter, luminescence; inhibition, % at 8.5 µM; 2,500 compounds, 25% hits; AID 687007; in the data active means inhibition above about 13%
NR2F2 inh conf: COUP-TFII (NR2F2) inhibition, confirmation assay. shares compounds with COUP-TFII inh. 2,500 compounds, 45% hits. HEK293 NGFI-A luciferase reporter, luminescence. inhibition, % at 8.5 µM;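 active means mean inhibition over three repeats above a set limit taken from the earlier primary screen, cut at about 38% in these data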;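 further: 100% = cells given the luciferase reporter alone without the COUP-TF2 vector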
An asterisk follows results filed as active; · = no result shown; [ ] = dose if it differs, or a comment.

SMILES	GalR3 antagonist	COUP-TFII inh	Gli-Sufu block	Env fusion inh	aDG glyco act	aDG glyco conf	GalR3 conf	CNG parental	others
O=C(NCCc1cn2ccccc2n1)c1cc(COc2ccc3ncccc3c2)on1	-2	64*	44	6	10*	1	·	·	Gal4-VP16 ctr=-3;NR2F2 inh conf=83*
CC(=O)N(C1=C(N2CCOCC2)C(=O)c2ccccc2C1=O)c1ccc(C(=O)O)cc1	-7	-3	41	2	0	·	·	·
Cc1sc2ncnc(NCC(O)c3ccccc3)c2c1C (configuration not stated)	38*	43*	22	19	2.7*	1	25*	1	Gal4-VP16 ctr=-76;NR2F2 inh conf=13
CN(C)S(=O)(=O)c1cccc(NC(=O)c2ccc(COc3ccccc3)cc2)c1	8	63*	11	53	3.1*	1	·	·	Gal4-VP16 ctr=2;NR2F2 inh conf=52*
CC(C)c1ccc(C(=O)NCCCN2CCOCC2)cc1	-1	-10	-12	9	0	·	·	·
Cc1cccc(C)c1NC(=O)Nc1nc(C(N)c2ccccc2Cl)cs1 (configuration not stated)	-9	8	·	-30	0	·	·	·
CCOc1cc(CNCc2ccccc2)ccc1OCc1ccc(Cl)cc1	42*	28	-2	23	1	·	26*	5.5*
N#C[C@H]1[C@H](c2ccccc2)[C@H](CO)N1C(=O)Cc1ccccc1	·	·	·	7[16.7 µM]	·	·	·	·
O=C1Nc2ccc(Br)cc2C1Cc1ccccc1F (configuration not stated)	-7	-4	7	-13	0	·	·	·
COc1ccc(NC(=O)N[C@@H]2CC[C@@H](CCNS(=O)(=O)c3cccc(Cl)c3)O[C@H]2CO)cc1	·	·	·	6[16.7 µM]	·	·	·	·
COCC(=O)Nc1ccc2c(c1)OC[C@@H](C)N(Cc1cccnc1)C[C@@H](C)[C@@H](OC)CN(C)C2=O	·	·	·	14[16.7 µM]	·	·	·	·
COc1cc(C)c(Br)cc1S(=O)(=O)NCc1ccncc1	39*	57*	33	7	2	·	58*	0	Gal4-VP16 ctr=0;NR2F2 inh conf=31
CN(C)CCCNS(=O)(=O)c1ccc(NC2CCCCCC2)c([N+](=O)[O-])c1	78*	53*	36	15	3.3*	4.9*	100*	1.6*	Gal4-VP16 ctr=5;NR2F2 inh conf=39*
O=C(NNC(=O)c1ccccc1O)c1ccc(Cl)c(S(=O)(=O)N2CCc3ccccc32)c1	29*	48*	63*	20	4	·	60*	-2	Gal4-VP16 ctr=0;NR2F2 inh conf=39*
CN1CCN(C(=O)C[C@H]2CC[C@@H]3[C@@H](COc4ccc(NC(=O)c5ccc(F)c(F)c5)cc4C(=O)N3C)O2)CC1	·	·	·	-8[16.7 µM]	·	·	·	·
C[C@H](CO)N1C[C@H](C)[C@@H](CN(C)S(C)(=O)=O)OCCCC[C@H](C)Oc2ccc(N(C)C)cc2C1=O	·	·	·	-2[16.7 µM]	·	·	·	·
C[C@@H]1CN([C@@H](C)CO)S(=O)(=O)c2ccc(/C=C/c3ccccc3)cc2O[C@H]1CN(C)Cc1cncnc1	·	·	·	19[16.7 µM]	·	·	·	·
CCCCC[C@@H](/C=C/C1C(=O)C=C[C@H]1C/C=C\CCCC(=O)OC)OC(C)=O (some centres not stated)	59*	-2	4	-313	0	·	90*	0
COc1cc([N+](=O)[O-])cc(/C=N/NC(=O)c2cncc(Br)c2)c1O	25*	5	6	10	0	·	38*	0
CC(=O)Oc1c(Cl)cc(N(C(C)=O)S(=O)(=O)c2ccccc2)c2ccccc12	-2	53*	6	-20	3.1*	5.6*	·	·	Gal4-VP16 ctr=28*;NR2F2 inh conf=28
CCN(CC)S(=O)(=O)c1ccc2c(c1)nc(CCC(=O)Nc1cccc(C(F)(F)F)c1)n2CC	-3	19	3	·	1	·	·	·
C[C@@H]1CN([C@H](C)CO)S(=O)(=O)c2ccc(-c3ccccc3F)cc2O[C@H]1CN(C)C(=O)C1CC1	·	·	·	19[16.7 µM]	·	·	·	·
CCCCCCCCn1c2c(c(=N)c3ccccc31)CCC2	44*	90*	91*	56*	4	·	62*	11*	Gal4-VP16 ctr=13*;NR2F2 inh conf=73*
C[C@H]1CN([C@@H](C)CO)C(=O)c2cc(C3=CCCCC3)cnc2O[C@@H]1CN(C)CC1CCCC1	·	·	·	11[16.7 µM]	·	·	·	·
O=C(CN1CCN(S(=O)(=O)c2ccc(F)cc2)CC1)Nc1ccc(Cl)c(C(F)(F)F)c1	-4	13	12	·	5.4*	1	·	·
SMILES	GalR3 antagonist	COUP-TFII inh	Gli-Sufu block	Env fusion inh	aDG glyco act	aDG glyco conf	GalR3 conf	CNG parental	others
N#CCc1ccc(NC(=O)c2ccc(CN3CCc4ccccc4C3)cc2)cc1	30*	56*	2	19	0	·	105*	0	Gal4-VP16 ctr=0;NR2F2 inh conf=56*
O=C(Nc1ccc(F)c(F)c1)c1ccc(F)c(S(=O)(=O)N2CCC3(CC2)OCCO3)c1	-9	39*	23	11	10*	0	·	·	Gal4-VP16 ctr=-4;NR2F2 inh conf=18
O=C(CCN1C(=O)c2ccccc2S1(=O)=O)Nc1cc(Cl)ccc1Cl	0	16	4	-4	0	·	·	·
Cc1noc(C)c1S(=O)(=O)N(C)C[C@@H]1Oc2ccc(NS(=O)(=O)c3ccccc3)cc2CC(=O)N([C@H](C)CO)C[C@H]1C	·	·	·	-14[16.7 µM]	·	·	·	·
CO[C@@H]1CN(C)C(=O)c2cc(NS(C)(=O)=O)ccc2OC[C@@H](C)N(C(=O)C2CCC2)C[C@H]1C	·	·	·	8[16.7 µM]	·	·	·	·
Cc1cccc(Nc2nc(-c3c(C)nc4ccccn34)cs2)c1	-4	53*	49	92*	4.4*	4	·	·	Gal4-VP16 ctr=-6;NR2F2 inh conf=44*
COc1ccc(NC(=O)N[C@H]2CC[C@@H](CCNC(=O)CN3CCOCC3)O[C@H]2CO)cc1	·	·	·	1[16.7 µM]	·	·	·	·
Cc1ccnc(Nc2nc(-c3sc(C)nc3C)cs2)c1	32*	70*	-17	15	0	·	36*	0	Gal4-VP16 ctr=-139;NR2F2 inh conf=44*
Cc1ccc(S(=O)(=O)N2CCN(C(=O)COC(=O)CCOc3ccc(C(C)(C)C)cc3)CC2)cc1	20*	-19	-10	·	3	·	20*	-1
O=C(Nc1ccc(Cl)cc1)c1ccc(CN2CCc3ccccc3C2)cc1	108*	41*	-5	-18	0	·	102*	0	Gal4-VP16 ctr=-109;NR2F2 inh conf=12
Cn1c(CC2C(=O)Nc3ccc(Br)cc32)nc2ccccc2c1=O (configuration not stated)	-8	2	-16	·	5.2*	-1	·	·
COc1ccc(NC(=O)Cn2c(C)cc(=O)c3ccccc32)cc1	-3	55*	46	36	7.8*	0	·	·	Gal4-VP16 ctr=0;NR2F2 inh conf=26
O=C(Nc1ccc2c(c1)C(=O)OC2)c1ccc(Cl)cc1	-7	-2	1	-19	0	·	·	·
O=C(Nc1ccc(S(=O)(=O)Nc2ncccn2)cc1)c1cccnc1	-6	-43	-3	0	0	·	·	·
